In PubChem BioAssay (EPA / NIEHS):
Where “and” joins values, the source holds several entries; their conditions need not be identical. Equal entries are not always repeated. Some structures have more than one record in an assay (separate samples or runs), and their calls can disagree. Calls of active or inactive are those of the source. The calls were made as follows: active = hit-call score of the fitted dose curve at least 0.9, where 1 is the maximum; inactive = score below 0.9.

Read-out: Cytochrome P450 (CYP24A1), CYP24A1 (gene 1591)
Test: LTEA_HepaRG_CYP24A1: Life Technologies and Expression Analysis (LTEA) Assay for Cytochrome P450 (CYP24A1) using HepaRG (AID 2283478)
Conditions: mRNA level, 48 h; actives raise or lower the signal
Procedure, shortened: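 Differentiated HepaRG cells, pre-cultured 48 h, were exposed in duplicate for 48 h in serum-free induction medium to 8 half-log concentrations (top 100 uM, 0.5% DMSO). CYP24A1 mRNA was quantified by TaqMan qRT-PCR, normalized to ACTB/GAPDH/POLR2A, fitted bidirectionally versus DMSO.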

SMILES | outcome | AC50
O=C(Nc1ccccc1)Nc1ccnc(Cl)c1 | inactive | –
O=C(O)c1nc(Cl)ccc1Cl | inactive | –
O=C(O)COc1nc(Cl)c(Cl)cc1Cl | inactive | –
CC(Oc1ccc(Cl)cc1Cl)C(=O)O (stereo not drawn) | inactive | –
CCCCNC(=O)OCC#CI | inactive | –
COc1ccc(C(c2ccc(OC)cc2)C(Cl)(Cl)Cl)cc1 | inactive | –
CCNc1nc(Cl)nc(NCC)n1 | inactive | –
C=CC1(C)OC(=O)N(c2cc(Cl)cc(Cl)c2)C1=O (stereo not drawn) | inactive | –
CCOC(=O)CC(SP(=S)(OC)OC)C(=O)OCC (stereo not drawn) | inactive | –
Fc1ccc(Oc2ccnc3cc(Cl)cc(Cl)c23)cc1 | inactive | –
OC(c1ccc(Cl)cc1)(c1cncnc1)c1ccccc1Cl (stereo not drawn) | inactive | –
N#CC(CCc1ccc(Cl)cc1)(Cn1cncn1)c1ccccc1 (stereo not drawn) | inactive | –
N#Cc1nn(-c2c(Cl)cc(C(F)(F)F)cc2Cl)c(N)c1S(=O)C(F)(F)F (stereo not drawn) | inactive | –
CC1COC(Cn2cncn2)(c2ccc(Oc3ccc(Cl)cc3)cc2Cl)O1 (stereo not drawn) | – | 50 µM (active)
COP(=S)(OC)Oc1nc(Cl)c(Cl)cc1Cl | inactive | –
CCCN(CCC)c1c([N+](=O)[O-])cc(S(N)(=O)=O)cc1[N+](=O)[O-] | inactive | –
COC(=O)C=C(C)OP(=O)(OC)OC | inactive | –
CS/C(C)=N/OC(=O)N(C)SN(C)C(=O)O/N=C(\C)SC | inactive | –
CCOP(=S)(OCC)SCn1c(=O)oc2cc(Cl)ccc21 | inactive | –
COC(=O)C(C)Oc1ccc(Oc2ccc(Cl)cc2Cl)cc1 (stereo not drawn) | inactive | –
CNC(=S)S | inactive | –
C=CCC1=C(C)C(OC(=O)C2C(C=C(C)C)C2(C)C)CC1=O (stereo not drawn) | inactive | –
CCc1nn(C)c(C(=O)NCc2ccc(C(C)(C)C)cc2)c1Cl | inactive | –
C=CCC1=C(C)[C@@H](OC(=O)[C@@H]2[C@@H](C=C(C)C)C2(C)C)CC1=O | inactive | –
COc1nc(NC(C)C)nc(NC(C)C)n1 | inactive | –

Read-out: Cytochrome P450 (CYP1A2), CYP1A2 (gene 1544)
Test: LTEA_HepaRG_CYP1A2: Life Technologies and Expression Analysis (LTEA) Assay for Cytochrome P450 (CYP1A2) using HepaRG (AID 2283479)
Conditions: mRNA level, 48 h; actives raise or lower the signal
Procedure, shortened: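 Differentiated human HepaRG cells in serum-free induction medium were exposed in duplicate for 48 h to 8-point half-log concentrations up to 100 uM in 0.5% DMSO. CYP1A2 mRNA measured by qRT-PCR, normalized to ACTB, GAPDH, POLR2A; bidirectional fit vs DMSO.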

SMILES | AC50 | outcome
O=C(Nc1ccccc1)Nc1ccnc(Cl)c1 | 25.8 µM (active) | –
O=C(O)c1nc(Cl)ccc1Cl | 50 µM (active) | inactive
O=C(O)COc1nc(Cl)c(Cl)cc1Cl | – | inactive
CC(Oc1ccc(Cl)cc1Cl)C(=O)O (stereo not drawn) | – | inactive
CCCCNC(=O)OCC#CI | 31.1 µM (active) | –
COc1ccc(C(c2ccc(OC)cc2)C(Cl)(Cl)Cl)cc1 | – | inactive
CCNc1nc(Cl)nc(NCC)n1 | 50 µM (active) | –
C=CC1(C)OC(=O)N(c2cc(Cl)cc(Cl)c2)C1=O (stereo not drawn) | 18.8 µM (active) | –
CCOC(=O)CC(SP(=S)(OC)OC)C(=O)OCC (stereo not drawn) | 13.8 µM (active) | –
Fc1ccc(Oc2ccnc3cc(Cl)cc(Cl)c23)cc1 | 14.1 µM (active) | –
OC(c1ccc(Cl)cc1)(c1cncnc1)c1ccccc1Cl (stereo not drawn) | 86.6 µM (active) | –
N#CC(CCc1ccc(Cl)cc1)(Cn1cncn1)c1ccccc1 (stereo not drawn) | 85.6 µM (active) | –
N#Cc1nn(-c2c(Cl)cc(C(F)(F)F)cc2Cl)c(N)c1S(=O)C(F)(F)F (stereo not drawn) | 58.3 µM (active) | –
CC1COC(Cn2cncn2)(c2ccc(Oc3ccc(Cl)cc3)cc2Cl)O1 (stereo not drawn) | – | inactive
COP(=S)(OC)Oc1nc(Cl)c(Cl)cc1Cl | 66.5 µM (active) | –
CCCN(CCC)c1c([N+](=O)[O-])cc(S(N)(=O)=O)cc1[N+](=O)[O-] | 87.5 µM (active) | inactive
COC(=O)C=C(C)OP(=O)(OC)OC | – | inactive
CS/C(C)=N/OC(=O)N(C)SN(C)C(=O)O/N=C(\C)SC | – | inactive
CCOP(=S)(OCC)SCn1c(=O)oc2cc(Cl)ccc21 | 75.3 µM (active) | –
COC(=O)C(C)Oc1ccc(Oc2ccc(Cl)cc2Cl)cc1 (stereo not drawn) | – | inactive
CNC(=S)S | 50 µM (active) | –
C=CCC1=C(C)C(OC(=O)C2C(C=C(C)C)C2(C)C)CC1=O (stereo not drawn) | – | inactive
CCc1nn(C)c(C(=O)NCc2ccc(C(C)(C)C)cc2)c1Cl | 0.866 µM (active) | –
C=CCC1=C(C)[C@@H](OC(=O)[C@@H]2[C@@H](C=C(C)C)C2(C)C)CC1=O | – | inactive
COc1nc(NC(C)C)nc(NC(C)C)n1 | 44.9 µM (active) | –

Read-out: cysteine-aspartic acid protease (CASP8), CASP8 (gene 841)
Test: LTEA_HepaRG_CASP8: Life Technologies and Expression Analysis (LTEA) Assay for cysteine-aspartic acid protease (CASP8) using HepaRG (AID 2283480)
Conditions: mRNA level, 48 h; actives raise or lower the signal
Procedure, shortened: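 CASP8 transcript measured by TaqMan qRT-PCR with ACTB/GAPDH/POLR2A normalization, after 48 h chemical exposure of HepaRG cells in serum-free induction medium. Eight concentrations, top 100 uM, half-log steps, 0.5% DMSO vehicle; fits in both directions versus DMSO.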

SMILES | outcome | AC50
O=C(Nc1ccccc1)Nc1ccnc(Cl)c1 | inactive | –
O=C(O)c1nc(Cl)ccc1Cl | inactive | –
O=C(O)COc1nc(Cl)c(Cl)cc1Cl | inactive | –
CC(Oc1ccc(Cl)cc1Cl)C(=O)O (stereo not drawn) | inactive | –
CCCCNC(=O)OCC#CI | inactive | –
COc1ccc(C(c2ccc(OC)cc2)C(Cl)(Cl)Cl)cc1 | inactive | –
CCNc1nc(Cl)nc(NCC)n1 | inactive | –
C=CC1(C)OC(=O)N(c2cc(Cl)cc(Cl)c2)C1=O (stereo not drawn) | inactive | –
CCOC(=O)CC(SP(=S)(OC)OC)C(=O)OCC (stereo not drawn) | inactive | –
Fc1ccc(Oc2ccnc3cc(Cl)cc(Cl)c23)cc1 | inactive | –
OC(c1ccc(Cl)cc1)(c1cncnc1)c1ccccc1Cl (stereo not drawn) | – | 50 µM (active)
N#CC(CCc1ccc(Cl)cc1)(Cn1cncn1)c1ccccc1 (stereo not drawn) | inactive | –
N#Cc1nn(-c2c(Cl)cc(C(F)(F)F)cc2Cl)c(N)c1S(=O)C(F)(F)F (stereo not drawn) | inactive | –
CC1COC(Cn2cncn2)(c2ccc(Oc3ccc(Cl)cc3)cc2Cl)O1 (stereo not drawn) | inactive | –
COP(=S)(OC)Oc1nc(Cl)c(Cl)cc1Cl | inactive | –
CCCN(CCC)c1c([N+](=O)[O-])cc(S(N)(=O)=O)cc1[N+](=O)[O-] | inactive | 83.3 µM (active) and 79.5 µM (active)
COC(=O)C=C(C)OP(=O)(OC)OC | inactive | –
CS/C(C)=N/OC(=O)N(C)SN(C)C(=O)O/N=C(\C)SC | inactive | –
CCOP(=S)(OCC)SCn1c(=O)oc2cc(Cl)ccc21 | inactive | –
COC(=O)C(C)Oc1ccc(Oc2ccc(Cl)cc2Cl)cc1 (stereo not drawn) | inactive | –
CNC(=S)S | inactive | –
C=CCC1=C(C)C(OC(=O)C2C(C=C(C)C)C2(C)C)CC1=O (stereo not drawn) | inactive | –
CCc1nn(C)c(C(=O)NCc2ccc(C(C)(C)C)cc2)c1Cl | – | 35.8 µM (active)
C=CCC1=C(C)[C@@H](OC(=O)[C@@H]2[C@@H](C=C(C)C)C2(C)C)CC1=O | inactive | –
COc1nc(NC(C)C)nc(NC(C)C)n1 | inactive | –
